Each structure is given as a SMILES string. Inconclusive results are not listed. Calls of active or inactive are those of the source. Calls follow the shape of the dose curve; as a rule, active = well fitted curve in the direction sought with a large enough effect; inconclusive = small, poorly fitted or top-dose-only effect, or another doubt; inactive = no such curve, though single readings can be large; an effect the other way counts as inactive or inconclusive.

Assay [1] has as its system Zika virus NS2B-NS3 protease. Description: Primary screen GU AMC qHTS for Zika virus inhibitors (AID 1347154). Also: nearly all actives have a fitted effect of over 70% in size. Also: potency is read from the fitted curve at half-maximal effect.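 As to activity change, negative = inhibition: 0% = no-inhibitor control and -100% = no-enzyme control.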 A digest of the protocol: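 Unlinked Zika NS2B hydrophilic domain–NS3 protease complex at 25 nM in 10 mM Tris-HCl pH 8.0, 0.01% Tween 20, with an AMC peptide substrate. Fluorescence change (340/450 nm) over 15 min at room temperature, normalized to controls, fitted to 4-parameter Hill.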

Assay [2] concerns Zika virus NS2B-NS3 protease (unlinked complex). Description: Primary screen GU Rhodamine qHTS for Zika virus inhibitors: Unlinked NS2B-NS3 protease assay (AID 1347159). Also: nearly all actives have a fitted effect of over 60% in size. Also: potency is read from the fitted curve at half-maximal effect. As to activity change, negative = inhibition: % is scaled to controls: 0 for no effect and ±100 for the full control effect. A digest of the protocol: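 Noncovalent NS2B hydrophilic domain/NS3 protease complex (25 nM final) in 10 mM Tris-HCl pH 8.0, 0.01% Tween 20, preincubated 15 min with compounds (up to 114 microM), then 1.5 microM Rhodamine110 substrate. Fluorescence change over 15 min fitted to 4-parameter Hill.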

The test system of assay [3] is Zika virus NS2B-NS3 protease (linked construct). Description: Primary screen NINDS Rhodamine qHTS for Zika virus inhibitors (AID 1347160). Also: nearly all actives have a fitted effect of over 55% in size. As to activity change, negative = inhibition: % is scaled to controls: 0 for no effect and ±100 for the full control effect. A digest of the protocol:
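Purified NS2B-NS3 protease with the NS2B hydrophilic domain joined by a flexible linker (25 nM) in 10 mM Tris-HCl pH 8.0, 0.01% Tween 20, preincubated 15 min at RT with compound; Rhodamine110 peptide substrate 1.5 µM; fluorescence change over 15 min; 4-parameter Hill fit.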

A short description of assay [4]: Confirmatory screen NINDS Rhodamine qHTS for Zika virus inhibitors (AID 1347161). Also: potency is read from the fitted curve at half-maximal effect; nearly all actives have a fitted effect of over 60% in size. A digest of the protocol:
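qHTS dose-response: 25 nM linked protease, pH 8.0 Tris/Tween buffer, cpd titration, 15 min RT preinc, 1.5 microM Rhod110 peptide, 15 min reaction (~15% conversion), Ex480/Em540; 4-parameter Hill fit.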

As for `CNC1CCC(N(Cc2cccc(-c3ccncc3)c2)C(=O)c2sc3ccccc3c2Cl)CC1` (centres undefined), the Potency result in assay [1], in assay [2] and in assay [3] was “inactive” throughout.

For the compound `COc1ccc(CCC(=O)Nc2nc3ccc(Cl)cc3s2)cc1OC`, the Potency result in assay [1] and in assay [2] was “inactive” each time.

With `COc1ccc(-c2cc3nccn3c(Nc3ncccc3C(N)=O)n2)cc1OC`, in assay [2], the Potency entry is “inactive”.

On to `NC(=O)c1noc([C@H](CCCC2CCCCC2)CC(=O)NO)n1`, for which the Potency entry in assay [2] and in assay [3] was “inactive” in each case.

On to `CC(=O)Nc1cccc(-n2c(=O)n(C3CC3)c(=O)c3c(Nc4ccc(I)cc4F)n(C)c(=O)c(C)c32)c1`, for which the Potency entry in assay [1], in assay [2] and in assay [3] was “inactive” throughout.

`COc1ccc(-c2nc3ccc(C4=NNC(=O)CC4C)cc3[nH]2)cc1` (centres undefined): the Potency result in assay [2] is “inactive”.

Turning to `CN1CCN(c2cccc(Nc3nc4c(-c5ccc(S(C)(=O)=O)cc5)cccn4n3)c2)CC1`, the Potency result in assay [2] and in assay [3] was “inactive” each time.

For `NC1(C(=O)N[C@@H](CCO)c2ccc(Cl)cc2)CCN(c2ncnc3[nH]ccc23)CC1`, the Potency result in assay [1], in assay [2] and in assay [3] was “inactive” throughout.

As to `Nc1ncnc2c1c(-c1cccc(OCc3ccccc3)c1)cn2C1CC(CN2CCC2)C1` (centres undefined), the Potency entry in assay [1], in assay [2] and in assay [3] was “inactive” throughout.

Consider `CNC(=O)c1c(-c2ccc(F)cc2)oc2cc(N(CCO)S(C)(=O)=O)c(C3CC3)cc12`, for which the Potency in assay [1] is 27.1 µM (active). The Potency entry in assay [2] and in assay [3] was “inactive” in each case.

With `CN1C(=O)C(Cc2c[nH]c3ccccc23)NC1=S` (centres undefined), the Potency entry in assay [1], in assay [2] and in assay [3] was “inactive” each time.

In the case of `NC(=O)c1ccc(N(C(N)=O)c2c(F)cccc2F)nc1-c1ccc(F)cc1F`, the Potency result in assay [1], in assay [2] and in assay [3] was “inactive” each time.

For `Cc1cc(-c2ncc(CC(=O)Nc3ccc(-c4cnccn4)cn3)cc2C)ccn1`, the Potency entry in assay [2] and in assay [3] was “inactive” each time.

`CNC(=O)c1ccc2c(C(=Nc3cccc(CN(C)C)c3)c3ccccc3)c(O)[nH]c2c1`: the Potency entry in assay [2] was “inactive”.

Consider `CCN1C[C@H](C)n2c(c(O)c3c(=O)n(Cc4ccc(F)c(Cl)c4)nc(C(=O)NC)c32)C1=O`, for which the Potency entry in assay [1] and in assay [3] was “inactive” each time.

Take `O=C(c1ccc(C(=O)N2CCC(N3CCCC3)CC2)c(Nc2ccccc2)c1)N1CCC(N2CCCC2)CC1`: the Potency entry in assay [1] and in assay [3] was “inactive” throughout.

Take `COc1ccc(Cn2ccc3ccc(C(=O)NO)cc32)cc1`: the Potency entry in assay [2] was “inactive”.

In the case of `c1ccc(-c2oc3ncnc(NC[C@@H]4CCCO4)c3c2-c2ccccc2)cc1`, in assay [1], the Potency is 30.4 µM (active). Also, the Potency entry in assay [2] and in assay [3] was “inactive” throughout.

With `CC[C@H](CC#N)OC(=O)N[C@@H](C)c1cccc(NC(=O)Nc2ccc(-c3cnco3)c(OC)c2)c1`, the Potency entry in assay [1] and in assay [3] was “inactive” in each case.

With `COc1nc(C)cnc1NS(=O)(=O)c1cccnc1-c1ccc(-c2nnco2)cc1`, the Potency entry in assay [1], in assay [2] and in assay [3] was “inactive” each time.

Take `CN(C)c1ccc(-c2nc3ncc(Cl)c(N4CCN(CC(=O)Nc5nccs5)CC4)c3[nH]2)cc1`: the Potency in assay [2] was 17.8 µM (active).

Turning to `CN(C)CCCNC(=O)c1ccc(-c2cc(O)c3ncccc3c2)cc1`, the Potency result in assay [1] and in assay [3] was “inactive” each time.

`Cc1cnc(Nc2cccc(CN3CCOCC3)c2)nc1Nc1cccc(S(=O)(=O)NC(C)(C)C)c1`: the Potency entry in assay [1], in assay [2] and in assay [3] was “inactive” throughout.

As to `Fc1ccc(CNc2ncnc3ccc(F)cc23)cc1`, the Potency result in assay [1], in assay [2] and in assay [3] was “inactive” throughout.

With `CC(C)(OCc1nn(Cc2ccccc2)c2ccccc12)C(=O)O`, the Potency result in assay [1], in assay [2] and in assay [3] was “inactive” in each case.

For the compound `CC(C)CNc1ccnc(NCc2csc(-c3ccccc3)n2)n1`, the Potency entry in assay [1], in assay [2] and in assay [3] was “inactive” each time.

Regarding `c1ccc(CNc2nc(N3CCOc4ccccc43)nc3c2CCCC3)cc1`, the Potency result in assay [2] and in assay [3] was “inactive” throughout.

With `CC(C)(C)c1nc(-c2cccc(NS(=O)(=O)c3c(F)cccc3F)c2F)c(-c2ccnc(N)n2)s1`, the Potency in assay [2] is 14.1 µM (active).

Take `C=C1c2cccc(O)c2C(O)=C2C(=O)[C@@]3(O)C(O)=C(C(N)=O)C(=O)[C@@H](N(C)C)[C@@H]3[C@@H](O)[C@H]12`: the Potency in assay [4] is 15.6 µM (active).

For the compound `NS(=O)(=O)c1ccc(Nc2nc(OCC3CCCCC3)c3[nH]cnc3n2)cc1`, the Potency result in assay [1] and in assay [3] was “inactive” in each case.

Turning to `O=C(O)CCNc1cc(N2CCc3ccccc3CC2)nc(-c2ccccn2)n1`, the Potency entry in assay [1] and in assay [2] was “inactive” in each case. Further, the activity change, negative = inhibition in assay [3] was -4.33% [at 10.7 µM] (inactive).

Take `CN(C)CCOc1cc(-c2cn[nH]c2)ccc1NC(=O)C1COc2ccccc2O1` (centres undefined): the Potency result in assay [1], in assay [2] and in assay [3] was “inactive” in each case.

`N#Cc1ccc(Oc2ccc3c(c2)COB3O)cc1`: the Potency result in assay [1] and in assay [3] was “inactive” throughout.

For the compound `NS(=O)(=O)c1cc(Cl)c(Cl)c(S(N)(=O)=O)c1`, the Potency result in assay [1], in assay [2] and in assay [3] was “inactive” throughout.

Regarding `CCN1CCC(n2cc(CNc3cc(Cl)c4ncc(C#N)c(Nc5ccc(F)c(Cl)c5)c4c3)nn2)CC1`, the Potency entry in assay [1], in assay [2] and in assay [3] was “inactive” throughout.

On to `O=C1C(c2c(O)[nH]c3ccccc23)=Nc2ccccc21`, for which the Potency result in assay [1], in assay [2] and in assay [3] was “inactive” each time.

For `O[C@@H](COc1cccc2ncccc12)CN1CCN(C2c3ccccc3[C@@H]3[C@H](c4ccccc42)C3(F)F)CC1` (some centres undefined), in assay [2], the Potency entry is “inactive”.

Regarding `C[C@@H]1CCO[C@H]2Cn3cc(C(=O)NCc4ccc(F)cc4F)c(=O)c(O)c3C(=O)N12`, the Potency entry in assay [2] and in assay [3] was “inactive” in each case.

For the compound `O=C(CO)N1CCC(c2[nH]nc(-c3ccc(Cl)cc3)c2-c2ccncn2)CC1`, the Potency result in assay [1], in assay [2] and in assay [3] was “inactive” each time.

The values above are taken from PubChem BioAssay (NCATS).
